Assay results from PubChem BioAssay (NCATS).
Records with an inconclusive call do not appear. Calls of active or inactive are those of the source. Unless noted, calls follow the shape of the dose curve; as a rule, active = well fitted curve in the direction sought with a large enough effect; inconclusive = small, poorly fitted or top-dose-only effect, or another doubt; inactive = no such curve, though single readings can be large; an effect the other way counts as inactive or inconclusive. Residues, ends and D or L forms follow the SMILES beside them. *: point of attachment. Cbz = O=C(OCc1ccccc1)*

Experiments:
[1] = Nrf2 qHTS screen for inhibitors: Validation (AID 493153; active = well fitted inhibition curve with a large enough effect in the main read-out, with a control signal flat, not every such curve was filed as active); details: Potency: luciferase luminescence; viability change: measured here: cytotoxicity max response
Method in brief: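 Luminescence from an ARE-firefly luciferase reporter in A549 cells gives Nrf2 inhibition; an earlier CellTiter-Fluor fluorescent read flags cytotoxicity. Cells in 5% FBS OPTI-MEM received compound dilution series for 18-24 h at 37°C.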

[2] = qHTS for Inhibitors of Cell Surface uPA Generation: Validation Assay (AID 493164)
Method in brief: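 RAW 264.7 cells (4000/well) were plated overnight, then exposed for 18 h at 37 C, 5% CO2 to compounds in a 7-point 1:5 titration (2.45 nM–38.3 uM final). Intracellular ATP was read by ATP-Lite luminescence.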

[3] = target: Galactokinase (Homo sapiens) (UniProt P51570); assay: qHTS Validation Assay for Inhibitors of Human Galactokinase (GALK) (AID 493189)
Method in brief: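 GALK (5 nM) with 35 uM ATP and 100 uM galactose in HEPES pH 8.0 with MgCl2, NaCl, DTT and BSA. Reaction ran 1 h at room temperature. Residual ATP read by Kinase-Glo Plus luminescence.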

[4] = Validation screen for small molecules that induce DNA re-replication in SW480 colon adenocarcinoma cells (AID 504364)
Method in brief: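 250 cells/well; compound pinned in; 48 hr, 37 C, 5% CO2; Hoechst added, 40 min; nuclear fluorescence imaged, 405 ex / 500-530 em; re-replication scored as increase in high-intensity nuclei.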

[5] = target: Peptidyl-prolyl cis-trans isomerase NIMA-interacting 1 (Homo sapiens) (UniProt Q13526); assay: qHTS Validation Assay to Find Inhibitors of Pin1 (AID 504536; active = well fitted inhibition curve with a large enough effect in the polarisation, with a control signal flat, not every such curve was filed as active; the % refers to the polarisation)
Method in brief: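 Fluorescence polarization competition: compounds (titration) displace HiFluor-488-labeled Pin1-1b peptide from Pin1 (0.3 uM final) in pH 7.5 HEPES buffer with DTT, 10 min at room temperature; %Activity normalized to no-enzyme wells, curves fitted.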

[6] = target: Phosphoglycerate kinase, glycosomal (Trypanosoma brucei brucei) (UniProt P07378); assay: qHTS Validation Assay to Find Inhibitors of Phosphoglycerate Kinase (AID 504547)
Method in brief: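 Inhibition of the enzyme is judged by a Kinase-Glo Plus luminescent signal following a one-hour incubation at room temperature. Because 1,3-BPG is unstable, it is made in situ by GAPDH at 100nM final; no-PGK wells define the baseline.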

[7] = target: phosphoglycerate mutase (Leishmania major) (UniProt Q4Q090); assay: qHTS Validation Assay to Find Inhibitors of Phosphoglycerate Mutase (AID 504548); details: Potency: inhibition qHTS;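 also: end-point luminescence from Kinase-GloPlus after the PGAM reaction; series mostly up to about 58 µM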
Method in brief: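 L. major PGAM (1.25nM final) was added to substrate buffer and pinned compound, incubated 45 minutes at room temperature, then Kinase-GloPlus added; luminescence read after 10 minutes. Buffer: 100 mM TEA pH 7.6, 5 mM MgCl2, 0.01% Tween-20.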

[8] = target: Ubiquitin carboxyl-terminal hydrolase 1 (Homo sapiens) (UniProt O94782); assay: Inhibitors of USP1/UAF1: Pilot qHTS (AID 504865);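 also: rhodamine fluorescence freed from ubiquitin-rhodamine substrate followed over time; top concentration of the series differs between compounds; nearly all actives have a fitted effect of over 35% in size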
Method in brief: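 USP1/UAF1 complex at 1 nM preincubated 15 min at room temperature with compound, then Ub-Rho substrate added at 150 nM final. Fluorescence (480/540 nm) read kinetically in 50 mM HEPES pH 7.8, 0.5 mM EDTA, 1 mM TCEP, 0.1 mg/ml BSA, 0.01% Tween-20.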

[9] = qHTS for Inhibitors of ATXN expression: Validation of Cytotoxic Assay (AID 588349)
Method in brief: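 Read-out: ATP-based luminescence (CellTiter Glo) reflecting viability of HEK293 cells after 72 hr incubation at 37 degrees C with a concentration series of each compound.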

[10] = qHTS for Inhibitors of ATXN expression: Validation (AID 588378); also: nearly all actives have a fitted effect of over 75% in size; also: potency is read from the fitted curve at half-maximal effect
Method in brief: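 HEK293 cells carrying ATXN2-firefly luciferase reporter, treated with compound 24 h at 37 °C. Viability read first by CellTiter-Fluor (405/525 nm), then reporter expression by Bright-Glo luminescence; controls were a known ATXN2 expression inhibitor and a luciferase inhibitor.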

phosphoglycerate mutase (Leishmania major), sequence (Q4Q090 1-553): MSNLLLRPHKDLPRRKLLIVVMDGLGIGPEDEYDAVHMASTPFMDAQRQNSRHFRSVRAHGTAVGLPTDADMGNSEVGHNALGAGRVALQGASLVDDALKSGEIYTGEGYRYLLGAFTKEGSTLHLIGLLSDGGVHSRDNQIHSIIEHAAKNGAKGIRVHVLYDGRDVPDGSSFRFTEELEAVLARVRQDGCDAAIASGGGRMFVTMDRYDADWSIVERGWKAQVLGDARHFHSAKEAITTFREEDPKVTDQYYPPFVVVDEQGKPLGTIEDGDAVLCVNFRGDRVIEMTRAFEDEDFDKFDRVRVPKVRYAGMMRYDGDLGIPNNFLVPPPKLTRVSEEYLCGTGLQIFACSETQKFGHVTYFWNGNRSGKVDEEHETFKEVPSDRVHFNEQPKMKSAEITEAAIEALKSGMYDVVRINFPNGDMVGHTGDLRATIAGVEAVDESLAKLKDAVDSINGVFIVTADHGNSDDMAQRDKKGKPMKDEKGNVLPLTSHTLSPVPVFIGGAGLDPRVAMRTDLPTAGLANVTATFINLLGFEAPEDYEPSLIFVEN
Galactokinase (Homo sapiens), sequence (P51570 whole entry, looked up): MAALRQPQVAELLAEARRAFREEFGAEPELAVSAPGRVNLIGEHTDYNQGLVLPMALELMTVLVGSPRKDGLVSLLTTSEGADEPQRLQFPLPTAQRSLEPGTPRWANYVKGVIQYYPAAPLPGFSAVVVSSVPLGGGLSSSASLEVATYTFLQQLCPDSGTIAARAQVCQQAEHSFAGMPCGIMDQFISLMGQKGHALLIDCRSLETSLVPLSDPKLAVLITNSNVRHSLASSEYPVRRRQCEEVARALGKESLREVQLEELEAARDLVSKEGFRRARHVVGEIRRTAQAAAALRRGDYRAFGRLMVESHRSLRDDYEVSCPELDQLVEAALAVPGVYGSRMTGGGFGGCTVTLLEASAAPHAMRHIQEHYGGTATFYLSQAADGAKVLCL
Peptidyl-prolyl cis-trans isomerase NIMA-interacting 1 (Homo sapiens), sequence (Q13526 whole entry, looked up): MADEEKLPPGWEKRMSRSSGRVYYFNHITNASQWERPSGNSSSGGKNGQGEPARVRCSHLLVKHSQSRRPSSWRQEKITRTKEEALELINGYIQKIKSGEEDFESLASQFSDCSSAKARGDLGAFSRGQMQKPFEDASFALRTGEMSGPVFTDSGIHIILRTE
Ubiquitin carboxyl-terminal hydrolase 1 (Homo sapiens), sequence (O94782 whole entry, looked up): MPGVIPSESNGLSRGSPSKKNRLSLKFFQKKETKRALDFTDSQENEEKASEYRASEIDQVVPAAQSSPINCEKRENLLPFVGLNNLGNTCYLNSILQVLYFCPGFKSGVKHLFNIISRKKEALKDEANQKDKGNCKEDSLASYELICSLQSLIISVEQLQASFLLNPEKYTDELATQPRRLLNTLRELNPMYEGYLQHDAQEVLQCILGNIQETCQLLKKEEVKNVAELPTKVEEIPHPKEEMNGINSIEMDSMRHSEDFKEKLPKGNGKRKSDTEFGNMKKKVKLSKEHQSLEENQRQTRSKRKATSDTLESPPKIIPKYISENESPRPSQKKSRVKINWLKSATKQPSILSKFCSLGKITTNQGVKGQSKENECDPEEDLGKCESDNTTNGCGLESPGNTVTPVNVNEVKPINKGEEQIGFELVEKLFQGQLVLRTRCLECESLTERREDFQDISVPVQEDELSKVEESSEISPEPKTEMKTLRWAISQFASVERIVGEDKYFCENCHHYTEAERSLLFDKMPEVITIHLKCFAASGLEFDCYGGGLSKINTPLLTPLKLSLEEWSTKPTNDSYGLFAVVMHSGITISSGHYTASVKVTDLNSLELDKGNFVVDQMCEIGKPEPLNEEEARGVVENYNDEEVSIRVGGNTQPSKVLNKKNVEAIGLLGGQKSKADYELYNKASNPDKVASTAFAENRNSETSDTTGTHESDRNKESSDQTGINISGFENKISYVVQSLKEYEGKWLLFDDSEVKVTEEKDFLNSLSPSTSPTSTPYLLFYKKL
Phosphoglycerate kinase, glycosomal (Trypanosoma brucei brucei), sequence (P07378 whole entry, looked up): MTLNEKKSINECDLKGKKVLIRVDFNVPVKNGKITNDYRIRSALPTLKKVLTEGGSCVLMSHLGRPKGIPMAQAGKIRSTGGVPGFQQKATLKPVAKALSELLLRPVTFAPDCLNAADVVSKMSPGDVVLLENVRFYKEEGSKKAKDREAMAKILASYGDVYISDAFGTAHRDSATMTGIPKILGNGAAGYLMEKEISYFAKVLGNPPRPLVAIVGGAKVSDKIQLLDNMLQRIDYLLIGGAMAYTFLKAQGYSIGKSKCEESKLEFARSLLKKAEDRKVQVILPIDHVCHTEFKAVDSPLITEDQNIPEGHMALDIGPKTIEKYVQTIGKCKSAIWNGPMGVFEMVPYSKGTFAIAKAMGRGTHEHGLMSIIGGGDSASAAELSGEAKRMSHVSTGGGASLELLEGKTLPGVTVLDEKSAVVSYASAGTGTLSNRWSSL

COc1ccccc1N1CCN(CCCNc2c(C)c(=O)n(C)c(=O)n2C)CC1
inactive: Potency [1] | outcome [2] | Potency [3] | Potency [4] | Potency [5] | Potency [6] | Potency [7] | Potency [8] | Potency [9] | Potency [10]
3.58%: viability change [1]

CCOC(=O)C12CC1/C(=N/O)c1ccccc1O2 (stereo unspecified)
1.91%: viability change [1]
inactive: Potency [1] | outcome [2] | Potency [3] | Potency [4] | Potency [5] | Potency [6] | Potency [7] | Potency [8] | Potency [9] | Potency [10]

NOCC(=O)O
inactive: Potency [1] | outcome [2] | Potency [3] | Potency [4] | Potency [5] | Potency [6] | Potency [7] | Potency [8] | Potency [9] | Potency [10]
18.2%: viability change [1]

[Li+]
inactive: Potency [1] | outcome [2] | Potency [3] | Potency [4] | Potency [5] | Potency [6] | Potency [7] | Potency [8] | Potency [9] | Potency [10]
6.42%: viability change [1]

CCCCCCCCCC[Si](C)(C)CCC(=O)NC(Cc1ccc(C)cc1)c1ccccc1 (stereo unspecified)
-1.11%: viability change [1]
inactive: Potency [1] | outcome [2] | Potency [3] | Potency [4] | Potency [5] | Potency [6] | Potency [7] | Potency [8] | Potency [9] | Potency [10]

NCCCCN=C(N)N
inactive: Potency [1] | outcome [2] | Potency [3] | Potency [4] | Potency [5] | Potency [6] | Potency [7] | Potency [8] | Potency [10]
-0.37%: viability change [1]

O=C(c1ccc2c(c1)OCCO2)N1CCCCC1
inactive: Potency [1] | outcome [2] | Potency [3] | Potency [4] | Potency [5] | Potency [6] | Potency [8] | Potency [9] | Potency [10]
1.66%: viability change [1]

O=c1oc(Cl)c(Cl)c2ccccc12
-4.81%: viability change [1]
inactive: Potency [1] | outcome [2] | Potency [3] | Potency [4] | Potency [5] | Potency [6] | Potency [7] | Potency [9] | Potency [10]

NC/C=C\C(=O)O
-0.476%: viability change [1]
inactive: Potency [1] | outcome [2] | Potency [3] | Potency [4] | Potency [5] | Potency [6] | Potency [7] | Potency [8] | Potency [10]

CCCC[C@@]1(C2CCCC2)Cc2cc(OCC(=O)O)c(Cl)c(Cl)c2C1=O
inactive: Potency [1] | outcome [2] | Potency [3] | Potency [4] | Potency [5] | Potency [6] | Potency [7] | Potency [9]
-6.32%: viability change [1]

CN(C)CCC(c1ccc(Br)cc1)c1ccccn1 (stereo unspecified)
3.82%: viability change [1]
inactive: Potency [1] | outcome [2] | Potency [3] | Potency [4] | Potency [5] | Potency [6] | Potency [8] | Potency [9]

N#Cc1cc2nc(O)c(O)nc2cc1[N+](=O)[O-]
inactive: Potency [1] | outcome [2] | Potency [3] | Potency [4] | Potency [5] | Potency [6] | Potency [7] | Potency [8] | Potency [10]
-8.54%: viability change [1]

COC(=O)C1=C(C)NC(C)=C([N+](=O)[O-])C1c1ccccc1C(F)(F)F (stereo unspecified)
-10.2%: viability change [1]
inactive: Potency [1] | outcome [2] | Potency [3] | Potency [4] | Potency [5] | Potency [6] | Potency [7] | Potency [9] | Potency [10]

COc1ccccc1N1CCN(CCCCN2C(=O)c3ccccc3C2=O)CC1
4.76%: viability change [1]
inactive: Potency [1] | outcome [2] | Potency [3] | Potency [4] | Potency [5] | Potency [6] | Potency [7] | Potency [8] | Potency [10]

N=C(N)c1ccccc1
6.8%: viability change [1]
inactive: Potency [1] | outcome [2] | Potency [3] | Potency [4] | Potency [5] | Potency [6] | Potency [8] | Potency [9] | Potency [10]

CC(C)[C@H](NC(=O)OCc1ccccc1)C(=O)N[C@H](C=O)Cc1ccccc1 (Cbz-Val-Phe-aldehyde)
inactive: Potency [1] | outcome [2] | Potency [3] | Potency [4] | Potency [5] | Potency [6] | Potency [7] | Potency [8] | Potency [10]
13.7%: viability change [1]

N#CC(C#N)=C(N)/C(C#N)=C/c1ccc(O)cc1
1.78%: viability change [1]
inactive: Potency [1] | outcome [2] | Potency [3] | Potency [4] | Potency [5] | Potency [6] | Potency [8] | Potency [9] | Potency [10]

c1ccc2c(c1)CC(N1CCN(c3cccc4c3OCCO4)CC1)C2
inactive: Potency [1] | outcome [2] | Potency [3] | Potency [4] | Potency [5] | Potency [6] | Potency [7] | Potency [8] | Potency [10]
3.52%: viability change [1]

COCc1nc2c([nH]1)c(=O)n(C)c(=O)n2CC(C)C
inactive: Potency [1] | outcome [2] | Potency [3] | Potency [4] | Potency [5] | Potency [6] | Potency [8] | Potency [9] | Potency [10]
1.53%: viability change [1]

Nn1nnc2ccccc21
inactive: Potency [1] | outcome [2] | Potency [3] | Potency [4] | Potency [5] | Potency [6] | Potency [8] | Potency [9] | Potency [10]
-0.567%: viability change [1]

Cn1cc(C(=O)OCC2CCN(CCNS(C)(=O)=O)CC2)c2ccccc21
inactive: Potency [1] | outcome [2] | Potency [3] | Potency [4] | Potency [5] | Potency [6] | Potency [7] | Potency [9]
-0.747%: viability change [1]

OC1(c2ccc(Cl)cc2)CCN(Cc2c[nH]c3ccccc23)CC1
-2.32%: viability change [1]
inactive: Potency [1] | outcome [2] | Potency [3] | Potency [4] | Potency [5] | Potency [6] | Potency [8] | Potency [9]

CN(C)C(=O)/N=N/C(=O)N(C)C
inactive: Potency [1] | outcome [2] | Potency [3] | Potency [4] | Potency [5] | Potency [6] | Potency [8] | Potency [9] | Potency [10]
1.53%: viability change [1]

CN[C@H](CC(=O)O)C(=O)O
inactive: Potency [1] | outcome [2] | Potency [3] | Potency [4] | Potency [5] | Potency [6] | Potency [7] | Potency [8] | Potency [10]
-4.15%: viability change [1]

CN1CCCC1CCOC(C)(c1ccccc1)c1ccc(Cl)cc1 (stereo unspecified)
inactive: Potency [1] | outcome [2] | Potency [3] | Potency [4] | Potency [5] | Potency [6] | Potency [7] | Potency [8]
-0.239%: viability change [1]
active: Potency [10] 12.6 µM
